# Laboratory results as given in PubChem BioAssay (EPA / NIEHS).
# Inconclusive results are not listed. Active and inactive are the calls of the source. Rule for the calls, unless noted: active = hit-call score of the fitted dose curve at least 0.9, where 1 is the maximum; inconclusive = response in the unintended direction; inactive = score below 0.9.
# What was measured:
# [1] = molecular target: rat CYP2A1, Cyp2a1 (gene 24894) (UniProt P11711); test: NVS_ADME_rCYP2A1: NovaScreen (NVS) CYP450-related Enzyme Activity (ADME) Assay for rat CYP2A1 (AID 2283114; active = hit-call score of the fitted dose curve at least 0.9, where 1 is the maximum; inactive = score below 0.9)
# rat CYP2A1, Cyp2a1 (gene 24894), sequence (P11711 whole entry, looked up): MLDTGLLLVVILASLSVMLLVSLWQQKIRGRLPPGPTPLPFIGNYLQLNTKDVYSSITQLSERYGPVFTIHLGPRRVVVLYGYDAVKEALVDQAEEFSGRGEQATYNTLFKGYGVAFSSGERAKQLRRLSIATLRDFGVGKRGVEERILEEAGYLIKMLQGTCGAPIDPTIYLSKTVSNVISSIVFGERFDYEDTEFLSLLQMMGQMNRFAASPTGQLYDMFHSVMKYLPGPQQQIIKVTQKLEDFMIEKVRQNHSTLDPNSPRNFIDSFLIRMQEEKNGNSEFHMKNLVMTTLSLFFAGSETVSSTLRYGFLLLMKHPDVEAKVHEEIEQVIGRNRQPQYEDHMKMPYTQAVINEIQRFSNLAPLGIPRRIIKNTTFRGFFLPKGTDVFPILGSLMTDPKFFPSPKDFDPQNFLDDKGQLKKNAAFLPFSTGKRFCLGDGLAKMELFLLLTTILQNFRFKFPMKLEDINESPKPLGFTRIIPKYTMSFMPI
# Method in brief: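 Cell-free fluorescence enzyme-activity read on recombinant rat CYP2A1, taken 0.75 h post-dosing. Compounds were screened in duplicate at 10 uM, then hits tested in concentration series (max 20 uM); inhibition scored relative to acetonitrile baseline.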
# [2] = molecular target: rat CYP1A2, Cyp1a2 (gene 24297) (UniProt P04799); test: NVS_ADME_rCYP1A2: NovaScreen (NVS) CYP450-related Enzyme Activity (ADME) Assay for rat CYP1A2 (AID 2283115)
# rat CYP1A2, Cyp1a2 (gene 24297), sequence (P04799 whole entry, looked up): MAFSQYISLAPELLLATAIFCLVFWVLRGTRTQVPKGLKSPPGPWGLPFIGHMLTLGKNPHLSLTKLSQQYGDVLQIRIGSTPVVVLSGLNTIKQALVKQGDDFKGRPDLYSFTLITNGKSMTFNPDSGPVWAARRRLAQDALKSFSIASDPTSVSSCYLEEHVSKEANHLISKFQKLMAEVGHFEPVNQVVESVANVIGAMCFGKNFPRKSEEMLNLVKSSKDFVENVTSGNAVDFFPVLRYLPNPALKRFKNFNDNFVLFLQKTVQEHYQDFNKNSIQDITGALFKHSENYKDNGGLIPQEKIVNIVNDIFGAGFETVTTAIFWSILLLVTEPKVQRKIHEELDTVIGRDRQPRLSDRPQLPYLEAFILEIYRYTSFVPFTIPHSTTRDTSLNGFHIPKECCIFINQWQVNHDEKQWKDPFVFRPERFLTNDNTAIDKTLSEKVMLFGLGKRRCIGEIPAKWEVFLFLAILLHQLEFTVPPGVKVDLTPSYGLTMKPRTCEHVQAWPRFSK
# Method in brief: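 Primary testing ran in duplicate at 10 uM, with actives re-tested across concentration series. Fluorescence intensity from substrate turnover by recombinant protein, measured 1 hour post-dosing, with signal loss scored against acetonitrile vehicle.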
# [3] = molecular target: rat CYP2D1, Cyp2d1 (gene 266684) (UniProt P10633); test: NVS_ADME_rCYP2D1: NovaScreen (NVS) CYP450-related Enzyme Activity (ADME) Assay for rat CYP2D1 (AID 2283122)
# rat CYP2D1, Cyp2d1 (gene 266684), sequence (P10633 whole entry, looked up): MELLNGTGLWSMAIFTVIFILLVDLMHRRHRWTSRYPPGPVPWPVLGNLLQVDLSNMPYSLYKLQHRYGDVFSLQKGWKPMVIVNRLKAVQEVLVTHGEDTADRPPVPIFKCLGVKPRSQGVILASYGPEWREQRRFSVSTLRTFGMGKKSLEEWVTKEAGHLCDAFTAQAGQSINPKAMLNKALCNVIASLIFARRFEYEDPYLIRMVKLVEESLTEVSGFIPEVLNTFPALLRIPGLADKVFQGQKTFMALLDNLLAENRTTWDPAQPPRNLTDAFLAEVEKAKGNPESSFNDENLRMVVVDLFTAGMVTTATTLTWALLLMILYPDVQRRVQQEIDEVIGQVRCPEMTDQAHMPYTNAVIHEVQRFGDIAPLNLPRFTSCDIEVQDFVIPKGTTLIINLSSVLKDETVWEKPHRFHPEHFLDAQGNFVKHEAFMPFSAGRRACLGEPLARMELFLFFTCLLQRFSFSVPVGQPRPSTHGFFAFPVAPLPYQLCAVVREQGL
# Method in brief: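 Rat CYP2D1 enzyme activity measured by fluorescence intensity in a cell-free format, 0.75 h post-dosing, acetonitrile as negative control. Screening at 10 uM in duplicate, with actives followed in concentration series up to 20 uM.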
# rat CYP3A1, gene 25642 = test: NVS_ADME_rCYP3A1: NovaScreen (NVS) CYP450-related Enzyme Activity (ADME) Assay for rat CYP3A1 (AID 2283126)
# Method in brief: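 Compounds went first at 10 uM duplicate, then to series with 20 uM maximum. Fluorescence from substrate turnover by the recombinant enzyme was measured 0.5 h post-dosing, inhibition scored against acetonitrile vehicle.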
# [4] = molecular target: human Acetylcholinesterase (AChE), ACHE (gene 43) (UniProt P22303); test: NVS_ENZ_hAChE: NovaScreen (NVS) Enzymatic Assay for human Acetylcholinesterase (AChE) (AID 2283129)
# human Acetylcholinesterase (AChE), ACHE (gene 43), sequence (P22303 whole entry, looked up): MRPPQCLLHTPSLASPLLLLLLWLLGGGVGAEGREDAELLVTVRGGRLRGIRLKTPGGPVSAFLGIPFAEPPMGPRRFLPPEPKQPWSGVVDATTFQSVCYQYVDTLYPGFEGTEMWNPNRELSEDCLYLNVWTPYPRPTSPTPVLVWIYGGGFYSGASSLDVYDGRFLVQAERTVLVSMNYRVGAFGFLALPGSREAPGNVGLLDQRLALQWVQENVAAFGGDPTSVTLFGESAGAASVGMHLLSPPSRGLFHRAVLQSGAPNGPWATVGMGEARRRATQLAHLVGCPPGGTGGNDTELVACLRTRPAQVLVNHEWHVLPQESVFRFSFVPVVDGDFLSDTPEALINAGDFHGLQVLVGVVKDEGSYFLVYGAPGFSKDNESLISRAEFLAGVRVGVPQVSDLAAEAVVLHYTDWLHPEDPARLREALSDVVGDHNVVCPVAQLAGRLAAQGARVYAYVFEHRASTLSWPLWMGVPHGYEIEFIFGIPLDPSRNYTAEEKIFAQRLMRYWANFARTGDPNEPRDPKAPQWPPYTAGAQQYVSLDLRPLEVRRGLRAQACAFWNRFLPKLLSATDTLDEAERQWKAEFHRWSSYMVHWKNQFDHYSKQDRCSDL
# Method in brief: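 Actives from a duplicate single-point screen (25 uM) were followed up in concentration series. Enzyme activity read by absorbance (colorimetric) 0.33 hour after dosing, cell-free, normalized to DMSO, with loss of signal scored.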
# [5] = molecular target: rat CYP2A2, Cyp2a2 (gene 24895) (UniProt P15149); test: NVS_ADME_rCYP2A2: NovaScreen (NVS) CYP450-related Enzyme Activity (ADME) Assay for rat CYP2A2 (AID 2283116)
# rat CYP2A2, Cyp2a2 (gene 24895), sequence (P15149 whole entry, looked up): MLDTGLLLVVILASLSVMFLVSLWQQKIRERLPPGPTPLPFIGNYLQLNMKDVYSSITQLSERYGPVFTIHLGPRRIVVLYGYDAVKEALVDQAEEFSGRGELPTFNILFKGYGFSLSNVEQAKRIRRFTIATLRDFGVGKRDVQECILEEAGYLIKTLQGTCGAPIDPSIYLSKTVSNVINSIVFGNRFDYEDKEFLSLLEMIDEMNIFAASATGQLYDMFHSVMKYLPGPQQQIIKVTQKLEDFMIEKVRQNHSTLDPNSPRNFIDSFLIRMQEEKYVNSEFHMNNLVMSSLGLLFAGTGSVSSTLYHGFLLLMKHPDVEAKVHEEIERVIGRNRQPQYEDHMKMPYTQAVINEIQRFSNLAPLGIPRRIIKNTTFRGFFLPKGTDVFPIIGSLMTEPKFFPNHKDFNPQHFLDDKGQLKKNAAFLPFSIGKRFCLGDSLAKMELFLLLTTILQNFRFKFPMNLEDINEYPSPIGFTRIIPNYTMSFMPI
# Method in brief: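 Compounds first tested in duplicate at 10 uM, then in singleton concentration series up to 20 uM when over threshold. Activity of the recombinant enzyme read by fluorescence at 0.2 h, normalised to acetonitrile vehicle.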
# [6] = molecular target: rat CYP2D2, Cyp2d26 (gene 25053) (UniProt P10634); test: NVS_ADME_rCYP2D2: NovaScreen (NVS) CYP450-related Enzyme Activity (ADME) Assay for rat CYP2D2 (AID 2283124)
# rat CYP2D2, Cyp2d26 (gene 25053), sequence (P10634 whole entry, looked up, canonical isoform): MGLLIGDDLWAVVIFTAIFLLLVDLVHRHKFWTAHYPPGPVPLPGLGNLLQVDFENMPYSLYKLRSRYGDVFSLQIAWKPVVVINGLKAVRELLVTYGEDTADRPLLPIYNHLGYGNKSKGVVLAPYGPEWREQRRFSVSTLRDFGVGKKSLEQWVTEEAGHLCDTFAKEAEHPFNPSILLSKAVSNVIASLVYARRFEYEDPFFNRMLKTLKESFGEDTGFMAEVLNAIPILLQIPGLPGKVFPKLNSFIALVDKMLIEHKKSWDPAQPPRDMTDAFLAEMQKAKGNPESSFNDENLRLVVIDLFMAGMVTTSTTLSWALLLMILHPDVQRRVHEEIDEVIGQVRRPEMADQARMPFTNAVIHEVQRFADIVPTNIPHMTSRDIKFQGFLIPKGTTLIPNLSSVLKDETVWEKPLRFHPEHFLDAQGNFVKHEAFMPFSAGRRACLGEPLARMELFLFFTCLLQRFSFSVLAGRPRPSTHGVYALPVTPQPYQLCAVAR
# Method in brief: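 Single-concentration duplicate testing at 10 uM, followed by concentration-response (top 20 uM) for chemicals passing threshold. Enzyme activity of the recombinant rat isoform measured by fluorescence after 0.75 h, acetonitrile as baseline.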
# [7] = molecular target: human AMP-activated Protein Kinase, alpha 1 (AMPKa1), PRKAA1 (gene 5562) (UniProt Q13131); test: NVS_ENZ_hAMPKa1: NovaScreen (NVS) Enzymatic Assay for human AMP-activated Protein Kinase, alpha 1 (AMPKa1) (AID 2283130)
# Method in brief: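 Compounds were screened in duplicate at 25 uM, and those reaching ~30% inhibition were titrated up to 50 uM. The enzyme was recombinant human AMPKα1, and kinase turnover was read by fluorescence/mobility shift 1 h post-dosing as loss of signal versus DMSO.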
# [8] = molecular target: human Caspase 5 (CASP5), CASP5 (gene 838) (UniProt P51878); test: NVS_ENZ_hCASP5: NovaScreen (NVS) Enzymatic Assay for human Caspase 5 (CASP5) (AID 2283137)
# human Caspase 5 (CASP5), CASP5 (gene 838), sequence (P51878 whole entry, looked up): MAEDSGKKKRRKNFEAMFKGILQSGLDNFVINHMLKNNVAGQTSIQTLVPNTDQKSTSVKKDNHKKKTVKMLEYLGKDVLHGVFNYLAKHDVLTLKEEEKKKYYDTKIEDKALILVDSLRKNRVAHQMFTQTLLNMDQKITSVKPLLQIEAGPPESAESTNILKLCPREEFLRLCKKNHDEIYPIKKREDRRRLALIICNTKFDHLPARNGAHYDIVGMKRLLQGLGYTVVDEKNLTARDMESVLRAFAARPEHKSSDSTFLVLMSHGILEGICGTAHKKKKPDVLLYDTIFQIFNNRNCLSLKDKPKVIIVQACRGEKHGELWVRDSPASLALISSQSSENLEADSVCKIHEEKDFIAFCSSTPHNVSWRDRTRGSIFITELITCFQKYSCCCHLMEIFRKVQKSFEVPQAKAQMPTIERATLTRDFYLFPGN
# Method in brief: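 Caspase 5 enzyme activity, detected as fluorescence signal loss, is measured in a biochemical format using E. coli-expressed protein. Reading occurs 2 hours post-dosing. Screening runs at 25 uM, with confirmed actives titrated to 50 uM maximum.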
# Caspase-3 (Homo sapiens) = Caspase-3 (Homo sapiens) (UniProt P42574); test: NVS_ENZ_hCASP3: NovaScreen (NVS) Enzymatic Assay for human Caspase 3 (CASP3) (AID 2283139)
# Caspase-3 (Homo sapiens), sequence (P42574 whole entry, looked up): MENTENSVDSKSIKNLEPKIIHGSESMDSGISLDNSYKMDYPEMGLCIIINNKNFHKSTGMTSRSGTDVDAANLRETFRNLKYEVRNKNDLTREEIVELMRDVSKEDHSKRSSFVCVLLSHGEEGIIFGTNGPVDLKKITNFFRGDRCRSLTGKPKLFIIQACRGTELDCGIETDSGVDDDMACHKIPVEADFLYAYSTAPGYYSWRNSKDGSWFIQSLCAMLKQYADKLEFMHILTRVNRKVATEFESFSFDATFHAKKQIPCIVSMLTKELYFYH
# Method in brief: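 Single-concentration screening at 25 uM in duplicate, with concentration-response follow-up to a 50 uM maximum for chemicals passing the threshold. Caspase-3 (human, E. coli-expressed) activity was read as substrate fluorescence after 1 h, with loss of signal relative to DMSO.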
# [9] = molecular target: human Beta-secretase (BACE), BACE1 (gene 23621) (UniProt P56817); test: NVS_ENZ_hBACE: NovaScreen (NVS) Enzymatic Assay for human Beta-secretase (BACE) (AID 2283140);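 note: hits are inhibitors that reduce fluorescent substrate signal versus DMSO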
# human Beta-secretase (BACE), BACE1 (gene 23621), sequence (P56817 whole entry, looked up): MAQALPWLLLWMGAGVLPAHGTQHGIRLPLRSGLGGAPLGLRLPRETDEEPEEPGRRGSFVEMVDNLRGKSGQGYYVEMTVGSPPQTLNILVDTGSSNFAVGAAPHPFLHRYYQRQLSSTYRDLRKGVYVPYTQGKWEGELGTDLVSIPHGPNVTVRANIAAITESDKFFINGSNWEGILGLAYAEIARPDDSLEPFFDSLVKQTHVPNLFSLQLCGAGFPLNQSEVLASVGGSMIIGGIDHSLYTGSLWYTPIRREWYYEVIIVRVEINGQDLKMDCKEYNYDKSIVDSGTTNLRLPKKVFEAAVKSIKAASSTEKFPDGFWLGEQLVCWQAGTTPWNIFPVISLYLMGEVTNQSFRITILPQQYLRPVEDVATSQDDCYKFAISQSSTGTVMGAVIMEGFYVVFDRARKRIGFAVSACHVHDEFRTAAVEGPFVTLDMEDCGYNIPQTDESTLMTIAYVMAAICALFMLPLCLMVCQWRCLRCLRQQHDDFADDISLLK
# Method in brief: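 Enzyme activity of SF9-produced BACE1 is measured cell-free by fluorescence, 1 hour post dosing, normalised to DMSO. Screening used 25 uM in duplicate, with concentration-response follow-up for actives.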
# [10] = molecular target: rat CYP2C12, Cyp2c12 (gene 25011) (UniProt P11510); test: NVS_ADME_rCYP2C12: NovaScreen (NVS) CYP450-related Enzyme Activity (ADME) Assay for rat CYP2C12 (AID 2283119)
# rat CYP2C12, Cyp2c12 (gene 25011), sequence (P11510 whole entry, looked up): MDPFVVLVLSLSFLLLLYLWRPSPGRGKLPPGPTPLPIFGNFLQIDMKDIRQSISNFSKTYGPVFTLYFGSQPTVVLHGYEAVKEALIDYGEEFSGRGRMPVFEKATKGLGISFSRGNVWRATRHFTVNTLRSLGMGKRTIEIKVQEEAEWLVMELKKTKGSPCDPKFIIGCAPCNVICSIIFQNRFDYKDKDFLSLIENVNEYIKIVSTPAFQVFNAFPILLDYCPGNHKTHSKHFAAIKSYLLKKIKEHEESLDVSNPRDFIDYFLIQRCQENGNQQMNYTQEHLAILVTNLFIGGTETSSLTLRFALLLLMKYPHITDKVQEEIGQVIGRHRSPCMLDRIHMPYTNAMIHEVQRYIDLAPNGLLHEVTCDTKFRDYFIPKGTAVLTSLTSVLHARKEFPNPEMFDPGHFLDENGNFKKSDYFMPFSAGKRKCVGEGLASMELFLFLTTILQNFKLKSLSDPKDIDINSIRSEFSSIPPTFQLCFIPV
# Method in brief: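 Fluorescent-substrate turnover by recombinant rat CYP2C12, measured at 0.5 h, normalized to acetonitrile vehicle. Chemicals screened first at a single 10 uM concentration in duplicate, with concentration series for actives.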
# rat CYP2B1, gene 24300 = test: NVS_ADME_rCYP2B1: NovaScreen (NVS) CYP450-related Enzyme Activity (ADME) Assay for rat CYP2B1 (AID 2283117)
# Method in brief: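 Cell-free fluorescence enzyme assay, recombinant rat CYP2B1, 0.75 h after dosing. Single-concentration duplicates at 10 uM preceded concentration series (max 20 uM) for actives; acetonitrile as negative-control baseline.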
# [11] = molecular target: rat CYP2C11, Cyp2c11 (gene 29277) (UniProt P08683); test: NVS_ADME_rCYP2C11: NovaScreen (NVS) CYP450-related Enzyme Activity (ADME) Assay for rat CYP2C11 (AID 2283118)
# Method in brief: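 Screened first at 10 uM in duplicate, hits followed by concentration-response. Recombinant rat enzyme activity monitored by fluorescence 0.33 h post-dosing, normalised to acetonitrile negative control.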
# rat CYP2C6, gene 293989 = test: NVS_ADME_rCYP2C6: NovaScreen (NVS) CYP450-related Enzyme Activity (ADME) Assay for rat CYP2C6 (AID 2283120)
# Method in brief: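 Compounds first tested in duplicate at 10 uM, hits (e.g. 30% inhibition) re-run in singleton dose series to a 20 uM top concentration. Enzyme activity of recombinant rat CYP2C6 measured via fluorescent substrate turnover after 1 h; acetonitrile baseline.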
smiles,measurement,setting,value
CCC(=O)Nc1ccc(Cl)c(Cl)c1,AC50,[1],2200 nM (active)
same,outcome,[2],inactive
same,AC50,[3],5390 nM (active)
same,AC50,"rat CYP3A1, gene 25642",4740 nM (active)
same,outcome,[4],inactive
CC[C@H](C)[C@H]1O[C@]2(C=C[C@@H]1C)C[C@@H]1C[C@@H](C/C=C(\C)[C@@H](O[C@H]3C[C@H](OC)[C@@H](O[C@H]4C[C@H](OC)[C@@H](NC)[C@H](C)O4)[C@H](C)O3)[C@@H](C)/C=C/C=C3\CO[C@@H]4[C@H](O)C(C)=C[C@@H](C(=O)O1)[C@]34O)O2,AC50,[5],1650 nM (active)
same,AC50,[6],3960 nM (active)
same,AC50,"rat CYP3A1, gene 25642",7040 nM (active)
same,AC50,[7],14600 nM (active)
same,outcome,[8],inactive
same,outcome,Caspase-3 (Homo sapiens),inactive
same,AC50,[9],9680 nM (active)
CSC1=N[C@@](C)(c2ccccc2)C(=O)N1Nc1ccccc1,AC50,[1],7680 nM (active)
same,AC50,[10],8000 nM (active)
same,outcome,[3],inactive
same,AC50,"rat CYP3A1, gene 25642",2770 nM (active)
CCCOCC(=Nc1ccc(Cl)cc1C(F)(F)F)n1ccnc1,AC50,[1],955 nM (active)
same,outcome,[2],inactive
same,AC50,[5],29.4 nM (active)
same,AC50,"rat CYP2B1, gene 24300",279 nM (active)
same,AC50,[11],798 nM (active)
same,AC50,[10],2460 nM (active)
same,AC50,"rat CYP2C6, gene 293989",976 nM (active)
same,AC50,[3],6880 nM (active)
same,AC50,[6],3200 nM (active)
same,AC50,"rat CYP3A1, gene 25642",2800 nM (active)
